Experimental data reported in PubChem BioAssay AID435003 (Sanford-Burnham Center for Chemical Genomics, 2010).
Screen size: about 330,000 compounds; about 1,700 (0.52%) were called active. Cut-off read from the data, not from the text of the source: active = inhibition above about 50%; inactive = the rest. The list comes from a sample in which actives are over-represented; it also holds similar structures and randomly drawn compounds.

Assay: inhibitors of induced NF-kB luciferase reporter, primary screen, TCR NF-kB activation inhibitor project, cell-based, luminescence, uHTS (AID 435003)
Conditions: Jurkat, PMA/ionomycin-induced NF-kB luciferase reporter, at 4 µM, stronger effect = higher value

inhibition, active:
COc1cc(N=Cc2c(O)[nH]c3ccccc23)cc(OC)c1OC 76.1%
COc1ccccc1-n1nnnc1S(=O)(=O)Cc1ccc(Cl)cc1 55.8%
Cc1c(/C=N\NC(=O)c2cc3ccccc3o2)c2ccccc2n1C 67.3%
CC(=O)c1ccc(Oc2cc(C)nc(-n3nc(C)cc3C)n2)cc1 51.8%
O=C(NC(Nc1nc2ccc([N+](=O)[O-])cc2s1)(C(F)(F)F)C(F)(F)F)c1ccccc1 72.3%
CCOc1[nH]n(-c2ccc(Cl)cc2)c(=O)c1C=Nc1ccc(O)cc1 56.7%
CCn1c(/C=C/c2ccc([N+](=O)[O-])o2)nc2ccccc2c1=O 54.7%
Clc1cccc(Cl)c1OCCOCCNCc1ccccc1 61.5%
OCCCNc1nccc(-c2cc(Nc3cccc(Cl)c3)ncn2)n1 98.5%
CC(=O)Nc1ccc(Nc2c3ccccc3nc3ccccc23)cc1 61.6%
COc1cc2c(cc1OC)CN(C(=O)c1cc(=O)c3ccccc3o1)CC2 50.7%
COc1ccc(C)c(Cn2c(-c3nonc3N)nc3ccccc32)c1 65.7%
CCOc1cc(C(=O)N2CCc3cc(OC)c(OC)cc3C2)ccc1OC(F)F 78.8%
CCOc1ccccc1NC(=O)Cn1nnc(C(=O)NCc2cccs2)c1N 65.8%
C/C(=N\NC(=O)c1ccccc1F)c1ccccn1 90.2%
COc1ccccc1N1CCN(C(=O)c2cc(=O)c3cc(C)cc(C)c3o2)CC1 64.2%
COc1ccc(C(=O)/C=C/Nc2ccccn2)cc1 50.4%

inhibition, inactive:
Oc1ccccc1CN1CCN(C(c2ccccc2)c2ccccc2)CC1 -10.4%
COc1ccc(CNC(=O)C2CCN(S(C)(=O)=O)CC2)cc1 11.1%
Cc1ccc2c(c1)N(CC(=O)NCCCN1CCCCC1)C(=O)c1cccnc1O2 -8.41%
Cc1ccc2nc(SC(C)C(=O)NCc3ccco3)[nH]c2c1 (configuration not stated) 7.59%
Cc1cccc(CNS(=O)(=O)c2ccc(-c3cnc(C4CC4)o3)cc2)c1 5.99%
Oc1ccc(Br)cc1/C=N/Nc1ccccn1 32.4%
Cc1ccc(S(=O)(=O)NC(=O)Nc2nc(-c3ccc(F)c(F)c3)cs2)cc1 -14.8%
CCOC(=O)[C@H]1[C@H]2COc3ccc(OC)cc3[C@@H]2N2C(=O)c3ccc(F)cc3NC(=O)[C@@]12C -10.9%
O=C(Nc1cccc(S(=O)(=O)N2CCCC2)c1)c1cncc(Br)c1 1.27%
CCc1ccc(NC2Nc3cc(C)nn3S2)cc1 (configuration not stated) -76.8%
Cc1ccc(-n2c(=O)cc(N3CCN(Cc4ccccc4)CC3)[nH]c2=O)cc1 1.04%
COc1ccc(S(=O)(=O)Nc2ccc3c(c2)OCO3)cc1Cl -1.75%
C=CCn1c(SCC(=O)NCCCO)nc2sc3c(c2c1=O)CCC3 6.01%
CCNC(=O)c1cccc(NC(=O)C2CC(=O)N(CCc3ccccc3)C2)c1 (configuration not stated) 8.87%
CC1=C(C(=O)NC2CC(C)(C)Cc3c2cnn3-c2ccc(C)cc2)OCCO1 (configuration not stated) 4.55%
CCC/C=C(\CCC)C(NC(=O)Cc1ccccc1)c1ccc(C(=O)OC)cc1 (configuration not stated) 25.8%
O=S(=O)(NCCc1ccc(F)cc1)c1cccc2cccnc12 2.69%
Cc1c(C=O)c2ccccc2n1CCOc1ccccc1 -14.6%
Cc1ccc(O)c(NC(=S)NC(=O)COc2ccc(Br)cc2)c1 14.2%
COc1ccc(NC(=O)C/C(C)=N/NC(=O)c2cnccn2)cc1Cl -12.8%
C=CCn1c(SCC(=O)NCC2CCCO2)nc2sc(C)c(C)c2c1=O (configuration not stated) -2.81%
COC(=O)c1ccccc1NC(=O)CN(Cc1ccccc1)S(C)(=O)=O 0.443%
O=C(O)CCCCCNc1ncnc2ccc(Br)cc12 5.8%
Cc1cc(C)cc(NC(=O)N2CCC(NC(=O)c3ccc(F)cc3)CC2)c1 -8.05%
COc1ccc(S(=O)(=O)N(C)C[C@H]2Oc3ccc(NS(=O)(=O)c4cccs4)cc3CC(=O)N([C@H](C)CO)C[C@H]2C)cc1 16%
Cn1c2c(c(=O)n(C)c1=O)C(c1ccc(O)cc1)Nc1ccccc1O2 (configuration not stated) 3.73%
COc1cc2c(cc1OC)CN(C(=O)c1ccc(S(=O)(=O)N3CCCCCC3)cc1)CC2 12.2%
CC(C)n1c(-c2ccncc2)n[nH]c1=S 11.1%
COC(=O)C1=NN(c2ccccc2)C2C(=O)N(c3ccccc3OC)C(=O)C12 (configuration not stated) 25.7%
COc1ccccc1CNC(=O)c1cc(=O)c2ccccc2o1 -3.35%
C/C(=N\NC(=O)c1ccoc1C)c1ccccc1O -29.9%
Cc1ccc(S(=O)(=O)N2CCCCC2)cc1C(=O)N(C)CC(=O)Nc1cccc(F)c1 0.943%
Cc1ccc(S(=O)(=O)NC2CCCCCC2)cc1 -18.9%
Cc1ccc(S(=O)(=O)N(C)C)cc1NC(=O)c1n[nH]c(=O)c2ccccc12 -17.4%
N#Cc1ccc(-c2ccc(Cl)cc2)nc1Oc1ccc(F)cc1 -19.4%
COCCn1cnc2c1c(=O)n(Cc1ccc(Br)cc1)c(=O)n2Cc1ccccc1 11%
CC(=O)NCC(=O)NC1CCCc2c1cnn2-c1ccccc1F (configuration not stated) -8.3%
CN(NC(=O)c1ccccc1)c1nc2ccccc2nc1C(F)(F)F 40.2%
OC(CNCCc1ccc(Cl)cc1Cl)COc1ccccc1 (configuration not stated) 5.89%
Cc1ccc(F)cc1S(=O)(=O)Nc1cccc(C(=O)N2CCCC(C(N)=O)C2)c1 (configuration not stated) 12.4%
CCN1CCN(c2ccc(NC(=O)c3cnccn3)cc2)CC1 -79.3%
COc1cc(C(=S)NC2CCCCC2)ccc1O -4.8%
N#CC1(C#N)C(C(=O)C23CC4CC(CC(C4)C2)C3)C12CCOCC2 (configuration not stated) 3.42%
COCCCNC(=O)CCc1nc2cccnc2n1Cc1ccc(OC)cc1 1.81%
NC1=NC2(CCCCC2)N(c2ccc(F)cc2F)C(N)=N1 2.27%
Cc1nc2ccccc2nc1N/N=C/c1ccc(O)cc1O 20.4%
O=C(NC(=O)c1ccc(Cl)c(Cl)c1)OC1CCS(=O)(=O)C1 (configuration not stated) 2.78%
CC(=O)Nc1nonc1-c1nc2ccccc2n1Cc1ccccn1 -4.81%
COc1ccc2[nH]c(C(=O)N/N=C/c3cc(OC)c(OC)c(OC)c3)cc2c1 17.7%
Cc1cc(C(=O)N/N=C/c2ccccn2)c2ccccc2n1 3.68%
O=C(NCCC1CCCCN1S(=O)(=O)c1ccc(F)cc1)C(=O)NC1CC1 (configuration not stated) 2.56%
N/C(=N\OC(=O)c1ccc2c(c1)OCO2)c1ccc(Br)cc1 -102%
CC1(C)CC(CCC(=O)Nc2ccccc2Cl)C(=O)O1 (configuration not stated) 5.25%
O=C(CCC1CCN(C(=O)c2cccc(Cl)c2F)CC1)Nc1ccccc1 2.28%
CN(c1ccccc1)S(=O)(=O)c1ccc(Cl)c(C(=O)OCC(=O)NCc2ccco2)c1 -10.7%
CC/C(=N\NC(=O)c1c(C)nc2ccccn12)c1ccc(Cl)cc1 -10.6%
Cc1ccc(S(=O)(=O)Nc2ccc3ncccc3c2)cc1 16.8%
CCCOc1ccc(C2NC(=O)NC(c3ccccc3)=C2C(C)=O)cc1OCC (configuration not stated) 2.86%
CC(C)(C)c1ccc(OC2=CS(=O)(=O)c3ccccc32)cc1 -29.9%
Cc1ccc(OCCNC(=O)CN2C(=O)NC3(CCCC3)C2=O)cc1 7.61%
C=CCN(c1ccc(C(N)=O)cc1)S(C)(=O)=O -12.3%
CCC(C)c1ccc(NC(=S)NCc2ccccn2)cc1 (configuration not stated) -14.5%
COc1ccc2[nH]c3nc(SCC(=O)NC4CC4)nnc3c2c1 -17.7%
CCOCCCn1c(NN)nc2ccccc2c1=O -7.49%
COc1cc(OC)nc(N/N=C(\c2ccccc2)c2ccncc2)n1 -5.67%
Cc1ccc(C(=O)N2CCN(C3CCCCC3)CC2)s1 -4.14%
O=C(N/N=C/c1ccc(O)c(O)c1)C1c2ccccc2Oc2ccccc21 2.58%
COc1cccc(CN2CCNC(=O)C2CC(=O)N(C)CCc2ccccn2)c1 (configuration not stated) -0.459%
COc1ccc(N(CC(=O)Nc2cc(OC)cc(OC)c2)S(=O)(=O)c2c(C)n[nH]c2C)cc1 -11.8%
Cc1ccc(C)c(NS(=O)(=O)c2cc(Br)cnc2N)c1 -1.35%
O=C(O)c1cc2c(cc1NC(=O)c1c(F)cccc1Cl)OCCCO2 17.5%
CC(C)Cc1cc(C(=O)Nc2cc(Br)ccc2O)no1 -28.3%
CC(=O)Nc1ccc(NC(=O)C2CCCN(S(=O)(=O)c3ccc(Cl)cc3)C2)cc1 (configuration not stated) -4.31%
Cc1cccc(Nc2nc(NCCO)nc(N3CCCC3)n2)c1 5.92%
C[C@@H]1NC(=O)[C@@]2(C)[C@@H](c3ccccc3)[C@H]3COc4ccccc4[C@@H]3N2C1=O 7.9%
